Among all 17,000 compounds or so, about 75 (0.4%) were called active.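 The calls were made as follows: active = compounds whose four printed spots each glow above background more than chance allows, each with a p-value under 7%; inactive = the rest.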 The entries come from a sample that favours actives as a whole.

The source of these data is PubChem BioAssay AID624136 (Broad Institute, 2012).

The test concerns mutant tumor protein p53 (GST-tagged), Homo sapiens. Briefly: small molecules binding GST-tagged mutant p53 – biochemical, small molecule microarray, anti-GST fluorescence, primary screen (AID 624136).
On to `C[C@@H]1CCCCO[C@H](CN(C)Cc2ccccc2)[C@@H](C)CN([C@H](C)CO)C(=O)c2cc(NS(=O)(=O)c3ccc(Cl)cc3)ccc2O1`, for which the outcome was inactive.
Under `COc1ccc(S(=O)(=O)N(C)C[C@@H]2Oc3ccc(NC(=O)CCC(F)(F)F)cc3C(=O)N([C@@H](C)CO)C[C@@H]2C)cc1` stands “inactive”.
Under `Cn1nnnc1SCC(=O)Nc1cccc(NC(=O)C23CC4CC(CC(C4)C2)C3)c1` stands “inactive”; under `C[C@@H]1CN([C@@H](C)CO)C(=O)Cc2cc(NS(C)(=O)=O)ccc2O[C@@H]1CN(C)Cc1ccc2c(c1)OCO2`, “inactive”; under `COC(=O)C(CC#Cc1ccc2c(c1)[C@]1(C(=O)N2)[C@H](c2ccccc2OCCO)N2[C@H](c3ccccc3)[C@H](c3ccccc3)OC(=O)[C@H]2[C@@H]1C(N)=O)C(=O)OC`, “inactive”.
Under `O=C(C1=C[C@H](C2CC2)C[C@H](OCc2ccc(CO)cc2)O1)N1CCN(Cc2ccccc2)CC1` stands “inactive”; under `C[C@H]1CN([C@@H](C)CO)C(=O)c2cccc(NC(=O)Nc3ccccc3)c2O[C@@H]1CN(C)S(C)(=O)=O`, “inactive”.
For `C[C@@H]1CN([C@@H](C)CO)C(=O)Cc2cc(NC(=O)Nc3ccc4c(c3)OCO4)ccc2O[C@@H]1CN(C)C(=O)Nc1ccc2c(c1)OCO2`, the molecule was called inactive.
Then `Cc1ccc(C(=O)C2C(=O)C(=O)N(Cc3cccnc3)C2c2ccc(Cl)c(Cl)c2)o1` (stereo not given), with “inactive”; and `COc1ccc(CN(C)C[C@@H]2Oc3ccc(NC(=O)Nc4ccc(OC)cc4)cc3CC(=O)N([C@H](C)CO)C[C@H]2C)cc1`, with “inactive”.
As for `C[C@@H]1CN([C@@H](C)CO)C(=O)c2cc(NC(=O)Nc3ccc4c(c3)OCO4)ccc2O[C@@H](C)CCCCO[C@@H]1CN(C)Cc1ccccc1`, the molecule was classed as active.
Regarding `C[C@H]1CN([C@@H](C)CO)C(=O)Cc2cc(NS(C)(=O)=O)ccc2O[C@@H]1CN(C)CC1CC1`, the outcome was inactive.
For the molecule `COc1ccc(S(=O)(=O)Nc2ccc3c(c2)CC(=O)N([C@H](C)CO)C[C@H](C)[C@@H](CN(C)C)O3)cc1`, the molecule was classed as inactive.
Under `Cc1noc(C)c1NC(=O)N(C)C[C@@H]1Oc2ccc(NC(=O)CCN3CCOCC3)cc2CC(=O)N([C@H](C)CO)C[C@@H]1C` stands “inactive”; under `CO[C@H]1C(=O)c2c(O)c(CC=C(C)C)c(O)c(CC=C(C)C)c2O[C@@H]1c1ccc(O)cc1`, “inactive”.
Turning to `C[C@H](CO)N1C[C@H](C)[C@@H](CN(C)C(=O)Nc2ccccc2F)OCc2cn(nn2)CCCC1=O`, the call was inactive.
Under `C[C@H](CO)N1C[C@H](C)[C@@H](CN(C)CC2CC2)Oc2ccc(NS(=O)(=O)c3cn(C)cn3)cc2CC1=O` stands “inactive”; under `Cc1noc(C)c1NC(=O)Nc1cccc2c1O[C@@H](CN(C)Cc1ccc(C(F)(F)F)cc1)[C@@H](C)CN([C@@H](C)CO)C2=O`, “inactive”; under `CCC(=O)O[C@]1(C(=O)CCl)[C@@H](C)CC2C3CCC4=CC(=O)C=C[C@]4(C)[C@@]3(F)[C@@H](O)C[C@@]21C` (stereo not given in full), “inactive”.
For the molecule `C[C@@H]1CN([C@H](C)CO)C(=O)Cc2cc(NC(=O)C3CC3)ccc2O[C@H]1CN(C)Cc1ccc(Cl)c(Cl)c1`, the molecule was called active.
Consider `CC(C)NC(=O)Nc1ccc2c(c1)CC(=O)N([C@@H](C)CO)C[C@@H](C)[C@@H](CN(C)S(=O)(=O)c1ccccc1)O2`, for which the result was inactive.
Under `C[C@H]1CN([C@@H](C)CO)C(=O)c2cccc(NC(=O)Nc3ccc(C(F)(F)F)cc3)c2O[C@H]1CN(C)C(=O)NC1CCCCC1` stands “inactive”.
Under `CCC(=O)Nc1cccc(NC(=O)COc2ccc(Br)cc2)c1` stands “inactive”; under `COc1ccc(CN(C)C[C@@H]2Oc3ccc(NC(=O)Nc4ccc(OC)cc4)cc3C(=O)N([C@H](C)CO)C[C@H]2C)cc1`, “inactive”; under `C[C@H](CO)N1C[C@H](C)[C@@H](CN(C)CC2CCCCC2)Oc2ccc(NC(=O)Cn3cnnn3)cc2CC1=O`, “inactive”.
Under `C[C@@H]1CN([C@@H](C)CO)C(=O)Cc2cc(NC(=O)Nc3ccc(F)cc3)ccc2O[C@@H]1CN(C)C(=O)NC1CCCCC1` stands “inactive”.
For `COc1ccc(CN(C)C[C@H]2Oc3ccc(NC(=O)Cn4cnnn4)cc3CC(=O)N([C@@H](C)CO)C[C@@H]2C)cc1`, the result was inactive.
Then `CCN1CCN(S(=O)(=O)c2cc(OCC(N)=O)c(C)cc2Cl)CC1`, with “inactive”.
Under `C[C@H]1CN([C@@H](C)CO)C(=O)c2cc(NC(=O)Nc3ccc4c(c3)OCO4)ccc2O[C@@H]1CN(C)CC1CCCCC1` stands “inactive”.
Then `C[C@H]1CCCCO[C@@H](CN(C)C(=O)C2CCCCC2)[C@@H](C)CN([C@@H](C)CO)C(=O)c2cc(NS(=O)(=O)c3cccs3)ccc2O1`, with “inactive”.
`Cc1noc(C)c1S(=O)(=O)N(C)C[C@H]1Oc2ccc(NC(=O)CCN3CCOCC3)cc2CC(=O)N([C@H](C)CO)C[C@H]1C`: the call was inactive.
Under `COc1ccc(NC(=O)Nc2cccc3c2O[C@@H](CN(C)Cc2ccncc2)[C@H](C)CN([C@H](C)CO)C3=O)cc1` stands “inactive”; under `COc1ccc(S(=O)(=O)N(C)C[C@H]2OCCCC[C@@H](C)Oc3ccc(NC(=O)CCC(F)(F)F)cc3C(=O)N([C@@H](C)CO)C[C@H]2C)cc1`, “inactive”; under `C[C@@H]1CCCCO[C@H](CN(C)S(=O)(=O)c2cccs2)[C@H](C)CN([C@@H](C)CO)C(=O)c2cc(NS(=O)(=O)c3cccs3)ccc2O1`, “inactive”.
Then `O=C(OCC1OC(Oc2ccc(O)cc2COC(=O)C2(O)C(O)CCC(O)C2O)C(O)C(O)C1O)c1ccccc1` (stereo not given), with “inactive”.
In the case of `COc1cc(C(C)=O)ccc1OCC(O)Cn1nc(C)cc1C` (stereo not given), the call was inactive.
Then `C[C@@H]1CCCCO[C@H](CN(C)S(=O)(=O)c2ccccc2)[C@H](C)CN([C@@H](C)CO)C(=O)c2cc(N(C)C)ccc2O1`, with “inactive”.
Consider `C[C@H](CO)N1C[C@H](C)[C@@H](CN(C)Cc2ccc(Cl)c(Cl)c2)Oc2c(NC(=O)C3CCCCC3)cccc2C1=O`, for which the result was inactive.
On to `CC(C)NC(=O)Nc1ccc2c(c1)C(=O)N([C@@H](C)CO)C[C@H](C)[C@H](CN(C)C(=O)Nc1ccc(F)cc1)OCCCC[C@@H](C)O2`, for which the result was inactive.
Under `C[C@H](CO)N1C[C@H](C)[C@H](CN(C)C(=O)Nc2ccc(C(F)(F)F)cc2)Oc2ccc(NS(C)(=O)=O)cc2CC1=O` stands “inactive”.
